Laboratory results: ChEMBL document CHEMBL1961873, “Compounds: GSK PKIS; Assays: Nanosyn kinase panel” (2012)

What was measured:
[1] = target: Sphingosine kinase 1 (Homo sapiens) (UniProt Q9NYA1); conditions: at 1 µM;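 also: mean SPHK1 inhibition value reported from the GSK PKIS kinase panel screen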
[2] = target: T1, Sphingosine kinase 2 (Homo sapiens) (UniProt Q9NRA0); conditions: at 0.1 µM
T1 sequence (whole entry): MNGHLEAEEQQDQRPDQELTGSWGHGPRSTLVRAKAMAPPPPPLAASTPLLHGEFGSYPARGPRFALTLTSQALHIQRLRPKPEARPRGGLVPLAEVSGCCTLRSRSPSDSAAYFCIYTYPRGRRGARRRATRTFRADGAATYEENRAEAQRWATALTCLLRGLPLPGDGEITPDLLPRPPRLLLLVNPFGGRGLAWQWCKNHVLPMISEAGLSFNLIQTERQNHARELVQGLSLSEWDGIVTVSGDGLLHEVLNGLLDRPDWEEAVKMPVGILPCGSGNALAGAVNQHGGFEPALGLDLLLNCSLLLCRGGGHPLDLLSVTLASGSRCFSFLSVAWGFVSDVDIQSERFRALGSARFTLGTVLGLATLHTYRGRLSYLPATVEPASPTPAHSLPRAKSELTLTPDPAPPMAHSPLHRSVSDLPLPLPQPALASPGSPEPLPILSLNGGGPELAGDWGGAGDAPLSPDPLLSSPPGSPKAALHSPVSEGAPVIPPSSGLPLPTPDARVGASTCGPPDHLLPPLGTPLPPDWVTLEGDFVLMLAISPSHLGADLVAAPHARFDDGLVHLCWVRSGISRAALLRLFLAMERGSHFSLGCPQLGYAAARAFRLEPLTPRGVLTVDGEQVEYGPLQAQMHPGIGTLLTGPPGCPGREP

[3] = target: T1, Sphingosine kinase 2 (Homo sapiens); conditions: at 1 µM
[4] = target: Casein kinase II subunit alpha (Homo sapiens) (UniProt P68400); conditions: at 0.1 µM
[5] = target: Casein kinase II subunit alpha (Homo sapiens) (UniProt P68400); conditions: at 1 µM
[6] = target: T2, Inhibitor of nuclear factor kappa-B kinase subunit alpha (Homo sapiens) (UniProt O15111); conditions: at 0.1 µM
T2 sequence (whole entry): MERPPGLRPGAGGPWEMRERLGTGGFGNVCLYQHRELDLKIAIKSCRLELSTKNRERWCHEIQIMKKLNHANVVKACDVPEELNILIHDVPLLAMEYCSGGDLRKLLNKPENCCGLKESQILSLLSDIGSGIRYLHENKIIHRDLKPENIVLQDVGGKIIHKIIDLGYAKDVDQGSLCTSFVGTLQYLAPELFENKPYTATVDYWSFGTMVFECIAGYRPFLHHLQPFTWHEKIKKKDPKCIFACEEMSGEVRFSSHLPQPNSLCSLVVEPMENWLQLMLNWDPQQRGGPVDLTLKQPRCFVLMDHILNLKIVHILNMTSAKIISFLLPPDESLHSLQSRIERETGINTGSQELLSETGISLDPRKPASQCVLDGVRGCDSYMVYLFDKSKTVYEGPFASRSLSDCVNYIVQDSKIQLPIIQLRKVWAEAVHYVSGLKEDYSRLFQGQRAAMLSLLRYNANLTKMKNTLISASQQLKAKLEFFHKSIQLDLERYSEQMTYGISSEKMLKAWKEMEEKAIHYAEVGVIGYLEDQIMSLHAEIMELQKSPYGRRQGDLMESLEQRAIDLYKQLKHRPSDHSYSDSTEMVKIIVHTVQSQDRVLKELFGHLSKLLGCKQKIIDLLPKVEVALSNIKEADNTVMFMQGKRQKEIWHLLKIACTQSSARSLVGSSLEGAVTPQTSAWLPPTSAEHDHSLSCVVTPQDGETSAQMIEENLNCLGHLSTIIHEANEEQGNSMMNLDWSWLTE

[7] = target: T2, Inhibitor of nuclear factor kappa-B kinase subunit alpha (Homo sapiens); conditions: at 1 µM
[8] = target: T3, Inhibitor of nuclear factor kappa-B kinase subunit beta (Homo sapiens) (UniProt O14920); conditions: at 0.1 µM
T3 sequence (whole entry): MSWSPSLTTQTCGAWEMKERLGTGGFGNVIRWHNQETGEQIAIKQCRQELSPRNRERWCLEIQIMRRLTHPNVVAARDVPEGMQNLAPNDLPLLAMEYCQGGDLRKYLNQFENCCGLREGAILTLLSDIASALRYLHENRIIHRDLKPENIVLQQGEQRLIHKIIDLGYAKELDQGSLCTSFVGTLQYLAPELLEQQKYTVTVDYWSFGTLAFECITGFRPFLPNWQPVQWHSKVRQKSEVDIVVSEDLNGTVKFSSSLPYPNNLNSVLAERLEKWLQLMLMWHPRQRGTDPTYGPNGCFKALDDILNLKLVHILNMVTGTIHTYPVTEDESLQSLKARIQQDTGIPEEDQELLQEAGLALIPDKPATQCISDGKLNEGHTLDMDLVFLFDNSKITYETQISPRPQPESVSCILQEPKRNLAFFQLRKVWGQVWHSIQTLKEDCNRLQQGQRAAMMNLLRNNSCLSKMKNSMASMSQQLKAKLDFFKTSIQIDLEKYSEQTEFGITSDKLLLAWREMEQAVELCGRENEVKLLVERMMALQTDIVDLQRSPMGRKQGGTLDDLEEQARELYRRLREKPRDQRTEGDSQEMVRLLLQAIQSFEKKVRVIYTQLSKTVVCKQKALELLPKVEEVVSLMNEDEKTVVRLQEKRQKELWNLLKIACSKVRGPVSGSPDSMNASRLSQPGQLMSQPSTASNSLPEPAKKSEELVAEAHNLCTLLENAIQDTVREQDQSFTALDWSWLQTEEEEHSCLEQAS

[9] = target: T3, Inhibitor of nuclear factor kappa-B kinase subunit beta (Homo sapiens); conditions: at 1 µM
[10] = target: T4, Inhibitor of nuclear factor kappa-B kinase subunit epsilon (Homo sapiens) (UniProt Q14164); conditions: at 0.1 µM
T4 sequence (whole entry): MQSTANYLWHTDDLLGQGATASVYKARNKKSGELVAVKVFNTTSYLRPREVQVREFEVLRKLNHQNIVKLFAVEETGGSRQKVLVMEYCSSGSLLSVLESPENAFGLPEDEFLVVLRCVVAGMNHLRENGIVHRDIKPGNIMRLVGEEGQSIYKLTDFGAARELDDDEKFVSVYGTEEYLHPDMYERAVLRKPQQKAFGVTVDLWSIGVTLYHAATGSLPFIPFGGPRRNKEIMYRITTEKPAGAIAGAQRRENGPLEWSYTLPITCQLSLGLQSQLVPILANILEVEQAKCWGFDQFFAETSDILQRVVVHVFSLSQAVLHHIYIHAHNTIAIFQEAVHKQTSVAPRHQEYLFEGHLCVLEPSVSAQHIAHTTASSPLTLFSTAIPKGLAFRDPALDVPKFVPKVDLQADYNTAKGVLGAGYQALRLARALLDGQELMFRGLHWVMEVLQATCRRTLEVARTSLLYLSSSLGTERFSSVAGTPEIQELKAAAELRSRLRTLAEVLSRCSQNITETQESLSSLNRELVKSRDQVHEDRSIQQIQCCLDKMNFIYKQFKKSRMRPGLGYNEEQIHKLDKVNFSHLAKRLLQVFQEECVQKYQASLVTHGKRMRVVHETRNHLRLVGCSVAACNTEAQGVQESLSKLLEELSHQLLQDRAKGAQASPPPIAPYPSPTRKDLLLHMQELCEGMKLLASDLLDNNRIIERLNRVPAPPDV

[11] = target: T4, Inhibitor of nuclear factor kappa-B kinase subunit epsilon (Homo sapiens); conditions: at 1 µM
[12] = target: T5, Serine/threonine-protein kinase Nek1 (Homo sapiens) (UniProt Q96PY6); conditions: at 0.1 µM
T5 sequence (whole entry): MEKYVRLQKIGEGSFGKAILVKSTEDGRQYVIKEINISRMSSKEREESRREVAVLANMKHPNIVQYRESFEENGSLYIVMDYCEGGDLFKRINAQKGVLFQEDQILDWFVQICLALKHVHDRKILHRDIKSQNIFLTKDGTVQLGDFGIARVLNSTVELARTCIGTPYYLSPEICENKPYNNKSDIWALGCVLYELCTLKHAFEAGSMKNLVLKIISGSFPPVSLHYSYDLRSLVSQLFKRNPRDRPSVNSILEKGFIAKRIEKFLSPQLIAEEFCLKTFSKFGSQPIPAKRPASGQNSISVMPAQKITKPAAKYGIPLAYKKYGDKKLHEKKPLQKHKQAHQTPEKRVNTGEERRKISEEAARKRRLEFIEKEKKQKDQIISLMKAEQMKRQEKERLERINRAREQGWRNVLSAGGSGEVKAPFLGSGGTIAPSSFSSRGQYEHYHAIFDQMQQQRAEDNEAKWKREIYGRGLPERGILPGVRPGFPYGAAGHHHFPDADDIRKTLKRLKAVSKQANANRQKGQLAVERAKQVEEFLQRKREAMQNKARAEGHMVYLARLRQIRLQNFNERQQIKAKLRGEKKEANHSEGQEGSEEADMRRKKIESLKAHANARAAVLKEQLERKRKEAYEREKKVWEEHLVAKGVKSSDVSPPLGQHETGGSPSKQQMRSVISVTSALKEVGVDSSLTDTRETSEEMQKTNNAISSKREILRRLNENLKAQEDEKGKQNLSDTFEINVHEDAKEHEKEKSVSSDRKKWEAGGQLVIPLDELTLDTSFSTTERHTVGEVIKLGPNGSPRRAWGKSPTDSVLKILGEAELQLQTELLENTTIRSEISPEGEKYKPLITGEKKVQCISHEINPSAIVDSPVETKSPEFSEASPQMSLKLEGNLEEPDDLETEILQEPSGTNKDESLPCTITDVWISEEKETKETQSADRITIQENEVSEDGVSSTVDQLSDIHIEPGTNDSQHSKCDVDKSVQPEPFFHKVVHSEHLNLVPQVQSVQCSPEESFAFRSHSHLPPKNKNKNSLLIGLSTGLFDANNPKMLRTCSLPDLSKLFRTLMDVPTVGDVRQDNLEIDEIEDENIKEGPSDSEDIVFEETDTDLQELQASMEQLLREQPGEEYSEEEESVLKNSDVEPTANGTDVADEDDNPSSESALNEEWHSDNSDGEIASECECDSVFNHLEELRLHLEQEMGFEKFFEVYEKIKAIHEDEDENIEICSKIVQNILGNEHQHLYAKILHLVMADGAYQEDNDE

[13] = target: T5, Serine/threonine-protein kinase Nek1 (Homo sapiens); conditions: at 1 µM
[14] = target: T6, Serine/threonine-protein kinase Nek2 (Homo sapiens) (UniProt P51955); conditions: at 0.1 µM
T6 sequence (whole entry): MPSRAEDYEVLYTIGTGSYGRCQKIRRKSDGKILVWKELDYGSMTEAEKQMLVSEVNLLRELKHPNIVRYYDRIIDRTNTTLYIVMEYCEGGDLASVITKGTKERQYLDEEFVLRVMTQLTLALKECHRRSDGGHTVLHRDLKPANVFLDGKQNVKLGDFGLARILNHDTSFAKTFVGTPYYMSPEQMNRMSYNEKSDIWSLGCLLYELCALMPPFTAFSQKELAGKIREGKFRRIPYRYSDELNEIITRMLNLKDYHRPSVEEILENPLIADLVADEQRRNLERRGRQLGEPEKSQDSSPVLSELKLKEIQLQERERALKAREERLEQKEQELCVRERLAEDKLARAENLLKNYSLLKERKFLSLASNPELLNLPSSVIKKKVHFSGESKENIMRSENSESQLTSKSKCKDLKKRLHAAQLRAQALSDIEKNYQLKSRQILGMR

[15] = target: T6, Serine/threonine-protein kinase Nek2 (Homo sapiens); conditions: at 1 µM
[16] = target: Serine/threonine-protein kinase Nek6 (Homo sapiens) (UniProt Q9HC98); conditions: at 0.1 µM
[17] = target: Serine/threonine-protein kinase Nek6 (Homo sapiens) (UniProt Q9HC98); conditions: at 1 µM
[18] = target: Serine/threonine-protein kinase Nek7 (Homo sapiens) (UniProt Q8TDX7); conditions: at 0.1 µM
[19] = target: Serine/threonine-protein kinase Nek7 (Homo sapiens) (UniProt Q8TDX7); conditions: at 1 µM
[20] = target: T7, Serine/threonine-protein kinase Nek9 (Homo sapiens) (UniProt Q8TD19); conditions: at 0.1 µM;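 also: reported value is the mean percent inhibition of NEK9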
T7 sequence (whole entry): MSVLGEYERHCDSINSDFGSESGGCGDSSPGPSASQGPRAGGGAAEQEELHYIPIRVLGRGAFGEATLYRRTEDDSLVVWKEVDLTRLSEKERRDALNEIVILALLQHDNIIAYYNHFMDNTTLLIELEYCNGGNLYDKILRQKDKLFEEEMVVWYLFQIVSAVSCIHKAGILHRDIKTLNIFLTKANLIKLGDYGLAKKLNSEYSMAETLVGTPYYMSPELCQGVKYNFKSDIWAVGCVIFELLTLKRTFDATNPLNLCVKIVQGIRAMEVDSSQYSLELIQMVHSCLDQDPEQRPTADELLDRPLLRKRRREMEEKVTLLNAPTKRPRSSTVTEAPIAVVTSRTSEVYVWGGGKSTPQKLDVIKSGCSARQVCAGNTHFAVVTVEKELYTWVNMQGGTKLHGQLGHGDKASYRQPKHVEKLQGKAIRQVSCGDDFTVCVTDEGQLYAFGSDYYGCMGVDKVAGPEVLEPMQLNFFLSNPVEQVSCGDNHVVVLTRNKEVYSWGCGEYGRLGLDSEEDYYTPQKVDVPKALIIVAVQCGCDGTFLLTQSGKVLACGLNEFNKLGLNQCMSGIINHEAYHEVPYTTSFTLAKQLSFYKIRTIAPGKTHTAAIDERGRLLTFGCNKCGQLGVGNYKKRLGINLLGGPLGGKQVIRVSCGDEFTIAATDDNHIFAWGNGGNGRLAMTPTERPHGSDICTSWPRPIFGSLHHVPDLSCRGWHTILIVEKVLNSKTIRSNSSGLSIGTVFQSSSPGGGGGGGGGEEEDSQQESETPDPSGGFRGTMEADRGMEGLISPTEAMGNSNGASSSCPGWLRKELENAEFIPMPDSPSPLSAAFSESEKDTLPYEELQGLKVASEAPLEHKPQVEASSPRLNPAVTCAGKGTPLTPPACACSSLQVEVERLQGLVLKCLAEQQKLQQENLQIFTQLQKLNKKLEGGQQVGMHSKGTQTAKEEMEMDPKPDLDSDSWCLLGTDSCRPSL

Chain of Casein kinase II subunit alpha (Homo sapiens) (P68400 whole entry, looked up): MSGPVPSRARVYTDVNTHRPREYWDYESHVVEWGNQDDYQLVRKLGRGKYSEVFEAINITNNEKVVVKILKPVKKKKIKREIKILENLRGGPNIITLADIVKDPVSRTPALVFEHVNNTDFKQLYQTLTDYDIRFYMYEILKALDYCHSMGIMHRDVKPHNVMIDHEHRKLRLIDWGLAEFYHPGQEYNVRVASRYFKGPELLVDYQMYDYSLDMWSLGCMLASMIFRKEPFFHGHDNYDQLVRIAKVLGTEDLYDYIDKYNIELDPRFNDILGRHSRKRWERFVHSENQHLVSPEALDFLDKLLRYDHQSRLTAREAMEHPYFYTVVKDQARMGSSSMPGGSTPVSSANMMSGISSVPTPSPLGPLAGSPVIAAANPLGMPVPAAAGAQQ
Chain of Serine/threonine-protein kinase Nek7 (Homo sapiens) (Q8TDX7 whole entry, looked up): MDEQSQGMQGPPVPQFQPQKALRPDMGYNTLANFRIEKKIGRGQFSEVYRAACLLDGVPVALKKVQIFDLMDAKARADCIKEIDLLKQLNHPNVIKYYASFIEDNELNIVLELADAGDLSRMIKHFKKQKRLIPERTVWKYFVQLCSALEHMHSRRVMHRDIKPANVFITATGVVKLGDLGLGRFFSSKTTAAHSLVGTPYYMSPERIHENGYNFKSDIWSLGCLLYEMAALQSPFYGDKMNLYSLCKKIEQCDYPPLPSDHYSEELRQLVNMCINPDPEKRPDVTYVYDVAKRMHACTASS
Chain of Serine/threonine-protein kinase Nek6 (Homo sapiens) (Q9HC98 whole entry): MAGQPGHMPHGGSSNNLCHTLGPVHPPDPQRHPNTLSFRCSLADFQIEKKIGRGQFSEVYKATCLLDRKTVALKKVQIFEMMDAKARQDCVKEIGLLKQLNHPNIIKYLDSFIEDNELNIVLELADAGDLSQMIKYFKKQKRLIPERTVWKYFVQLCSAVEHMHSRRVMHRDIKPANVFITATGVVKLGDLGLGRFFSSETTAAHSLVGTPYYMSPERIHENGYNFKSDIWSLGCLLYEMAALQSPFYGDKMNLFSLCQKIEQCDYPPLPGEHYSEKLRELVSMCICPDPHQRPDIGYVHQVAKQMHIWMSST
Chain of Sphingosine kinase 1 (Homo sapiens) (Q9NYA1 whole entry): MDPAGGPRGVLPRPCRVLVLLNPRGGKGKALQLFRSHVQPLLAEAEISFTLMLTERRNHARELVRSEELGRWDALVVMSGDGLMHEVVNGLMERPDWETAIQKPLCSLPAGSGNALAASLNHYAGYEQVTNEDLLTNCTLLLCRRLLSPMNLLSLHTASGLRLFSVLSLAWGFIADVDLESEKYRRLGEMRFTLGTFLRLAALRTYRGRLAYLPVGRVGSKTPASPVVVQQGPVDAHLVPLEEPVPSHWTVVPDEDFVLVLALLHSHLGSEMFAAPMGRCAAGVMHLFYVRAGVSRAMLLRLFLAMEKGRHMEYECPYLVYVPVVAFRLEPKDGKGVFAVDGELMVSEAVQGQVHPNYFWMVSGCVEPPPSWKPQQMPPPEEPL

SMILES | inhibition [1] [%] | inhibition [2] [%] | inhibition [3] [%] | inhibition [4] [%] | inhibition [5] [%] | inhibition [6] [%] | inhibition [7] [%] | inhibition [8] [%] | inhibition [9] [%] | inhibition [10] [%] | inhibition [11] [%] | inhibition [12] [%] | inhibition [13] [%] | inhibition [14] [%] | inhibition [15] [%] | inhibition [16] [%] | inhibition [17] [%] | inhibition [18] [%] | inhibition [19] [%] | inhibition [20] [%]
CS(=O)(=O)CCNCc1ccoc1-c1ccc2ncnc(Nc3ccc(OCc4ccccc4)cc3)c2c1 | 5.32 | 1.37 | 1.07 | 2.14 | 1.94 | 1.95 | 8.23 | -1.24 | 0.42 | -0.44 | 0.42 | 0.71 | 2.1 | 1.71 | 0.9 | 1.71 | 0.7 | 0.9 | 1.09 | -0.36
CCS(=O)(=O)c1ccc(OC)c(Nc2ncc(-c3cccc(C(C)=O)c3)o2)c1 | -2.18 | 0.25 | 0.73 | 6.61 | 21.6 | -1.71 | -1.11 | 5.35 | 5.04 | 6.89 | 5.1 | 1.59 | 4.9 | 3.34 | 2.2 | 3.06 | 3.18 | 2.79 | 3.24 | 5.45
